Test results from PubChem BioAssay.

Each compound was assayed on Wnt5a (protein binding on small-molecule microarray) (assay: Wnt5a binders on small-molecule microarray, primary screen, biophysical, 635/667 nm fluorescence (AID 1142;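 note: fluorescence read at 667 nm with signal to noise per printed feature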)). Settings: 635 nm fluorescence, higher = more signal.

Question: For `COCCOC(=O)N1C(=O)[C@@]2(c3ccccc31)[C@H](c1ccc(OCCO)cc1)N1[C@H](c3ccccc3)[C@H](c3ccccc3)OC(=O)[C@H]1[C@@H]2C(=O)N1CCCCCCC1`, which composite z-score is on record?
Answer: The composite z-score was 2.44.

Question: Which composite z-score does the source give for `CCCCCN1CC=CC23O[C@@H]4/C=C\CCC(C)OC(=O)C4[C@H]2C(=O)N(CCCCCCO)[C@@H]3C1=O` (stereo not given in full) here?
Answer: Its composite z-score is -0.399.

Question: `COCCOC(=O)N1C(=O)[C@@]2(c3ccccc31)[C@H](c1ccccc1OCCO)N1[C@H](c3ccccc3)[C@H](c3ccccc3)OC(=O)[C@H]1[C@@H]2C(=O)N1CCCCCCC1` was tested. Which composite z-score did it give?
Answer: Its composite z-score is 1.82.

Question: `C=C[C@@H](OC)[C@H](OC(=O)Nc1ccc(SC)cc1)c1ccc(OCCO)cc1` was tested. Which composite z-score did it give?
Answer: The composite z-score was 0.502.

Question: How did the composite z-score turn out when `COC(=O)[C@@]1(Cc2ccc(F)cc2)[C@H]2c3cc(C(=O)N(C)C)n(Cc4c(CO)[nH]cc(C)c4=O)c3C[C@H]2CN1C(=O)c1ccccc1` was run?
Answer: The composite z-score was 0.39.

Question: With `Cc1ccccc1C(O)C1C=CC2C(=O)N(c3ccccc3)C(=O)C2N1Nc1ccc([N+](=O)[O-])cc1` (stereo not given) as the compound, how does the composite z-score read?
Answer: The composite z-score was -0.0078.

Question: `COc1cc(NN2C(C(O)c3cc(OC)c(OC)c(OC)c3)C=CC3C(=O)N(c4ccccc4)C(=O)C32)cc(OC)c1OC` (stereo not given) was tested. Which composite z-score did it give?
Answer: Its composite z-score is 0.582.

Question: For `C=CCC(OC(C)=O)[C@@H]1[C@@H](N(Cc2cccc3ccccc23)C(=O)c2cccc3ccccc23)c2cc(OCCCO)ccc2N1C(=O)c1ccc2ccccc2c1` (stereo not given in full), which composite z-score is on record?
Answer: The composite z-score was -0.23.

Question: How did the composite z-score turn out when `COC(=O)[C@@]1(Cc2ccccc2)[C@H]2c3cc(C(=O)N4CCCC4)n(CCSCCO)c3C[C@H]2CN1C(=O)c1ccccc1` was run?
Answer: Its composite z-score is 0.554.

Question: With `Cc1cccc([C@H]2C[C@H]3C(I)=C[C@@H]2C(=O)[C@]32CO2)c1` as the compound, how does the composite z-score read?
Answer: Its composite z-score is -0.243.
